Measurements: PubChem BioAssay (EPA / NIEHS)
The source made the active and inactive calls. How the source made its calls: active means hit-call score of the fitted dose curve at least 0.9, where 1 is the maximum; inactive means score below 0.9.

read-out: Interferon-gamma inducible Protein 10 (IP10), CXCL10 (gene 3627); experiment: BSK_BE3C_IP10: BioMAP Diversity Plus: BE3C Assay for Interferon-gamma inducible Protein 10 (IP10) Biomarker Activity (AID 2283034); details: primary human bronchial epithelial cells; actives raise or lower the signal
Protocol: BSK_BE3C is a cell-based, multiplexed-readout assay that uses bronchial epithelial cell, a human lung primary cell, with measurements taken at 24 hours after chemical dosing in a 96-well plate.BSK_BE3C_IP10 is an assay component measured in the BSK_BE3C assay. It measures IP-10 antibody related to regulation of gene expression using ELISA technology.Data from the assay component BSK_BE3C_IP10 was analyzed into 1 assay endpoint. This assay endpoint, BSK_BE3C_IP10, was analyzed with bidirectional fitting relative to DMSO as the negative control and baseline of activity. Using a type of binding reporter, gain or loss-of-signal activity can be used to understand changes in the signaling as they relate to the gene CXCL10. Furthermore, this assay endpoint can be referred to as a primary readout, because this assay has produced multiple assay endpoints where this one serves a signaling function. To generalize the intended target to other relatable targets, this assay endpoint is annotated to the cytokine intended target family, where the subfamily is chemotactic factor.
The levels of cell surface (or secreted, indicated by the prefix "s") biomarker endpoints were measured by ELISA. Overt cytotoxicity to cells in confluent adherent cultures (all systems other than the BT system) was assessed by measuring total protein levels using sulforhodamine B (SRB) staining in parallel cultures at the time of biomarker measurements, indicated as SRB endpoints. For proliferation assays for adherent cell types, individual cell types are cultured at sub-confluence and relative cell numbers quantified by SRB staining at time points optimized for each system (48 h: 3C and CASM3C systems; 72 h: BT and HDF3CGF systems; 96 h: SAg system). SRB was performed by staining cells with 0.1% SRB after fixation with 10% TCA and reading wells at 560 nm.Viability and proliferation of PBMC (T cells) was quantified by Alamar Blue reduction for the SAg and BT systems. For PBMC viability (referred to as PBMC Cytotoxicity within the assay endpoint names), cells were plated (75,000/well in a 96-well plate) and then chemical samples added for 1 h before addition of activators, SEB and TSST-1 (20 ng/mL final concentration each). Cells were incubated for 90 h. Then, Alamar Blue (20 uL/well) (Invitrogen, Cat DAL1100) was added for 6 h, and the plates were read with a fluorescence microplate reader at 546/580 nm (excitation/emission). For PBMC proliferation, cells were plated and activated as above but incubated for only 16 h prior to addition of Alamar Blue. Plates were read after 6 h.

Compound | outcome | AC50
CCCCC(CC)COC(=O)CCCCCCCCC(=O)OCC(CC)CCCC (stereo not given) | inactive | 
O=C1CCCCCN1 | inactive | 
CC(O)CN(CCN(CC(C)O)CC(C)O)CC(C)O (stereo not given) | inactive | 
CCCCCCCCCCCCc1ccccc1 | inactive | 
Nc1ccc(Nc2ccccc2)cc1 | inactive | 
CC1=CC(=O)CC(C)(C)C1 | inactive | 
CC(C)=CCC/C(C)=C\CO | inactive | 
C[C@](N)(Cc1ccc(O)c(O)c1)C(=O)O | inactive | 
CC(=O)OCCC(C)C | inactive | 
CC(C)(O)c1coc(S(=O)(=O)NC(=O)Nc2c3c(cc4c2CCC4)CCC3)c1 | inactive | 
CCOc1cccc(-n2cc(C(=O)N3CCN(c4cc(C(=O)O)c5ccccc5c4)CC3)nc2-c2ccc(C)cc2)c1 |  | 15 µM (active)
O=P(OC(CCl)CCl)(OC(CCl)CCl)OC(CCl)CCl | inactive | 
Nc1cccc(N)c1 | inactive | 
CCCCCCc1ccc(O)cc1O |  | 32.2 µM (active)
CNCc1ccc(NC(=O)c2c[nH]c3c2C(=O)CCC3)cc1 | inactive | 
CC[C@H](C)C(=O)O[C@H]1C[C@@H](C)C=C2C=C[C@H](C)[C@H](CC[C@@H]3C[C@@H](O)CC(=O)O3)[C@H]21 |  | 36.3 µM (active)
CCn1nc(Cc2ccccc2)cc1C1CCN(C[C@H]2C[C@H](N(C)[C@@H](C(=O)O)C(C)C)C[C@@H]2c2cccc(F)c2)CC1 | inactive | 
Oc1ccc2c(c1)-c1ccccc1C2 | inactive | 
CC/C(=C\C(=N/O)C(N)=O)C(C)[N+](=O)[O-] (stereo not given) |  | 29.8 µM (active)
Nc1nc2ncc(CNc3ccc(C(=O)N[C@@H](CCC(=O)O)C(=O)O)cc3)nc2c(=O)[nH]1 | inactive | 

Compound | outcome | AC50
COC(=O)c1c(Cl)c(Cl)c(C(=O)OC)c(Cl)c1Cl | inactive | 
CC(C)CCCCCCOC(=O)c1ccc(C(=O)OCCCCCCC(C)C)c(C(=O)OCCCCCCC(C)C)c1 | inactive | 
CCOC(=O)CC(CC(=O)OCC)(OC(C)=O)C(=O)OCC | inactive | 
CCc1cc(SCc2sc(-c3ccc(C(F)(F)F)cc3)nc2CN2CCN(c3ccc(OC)cc3)CC2)ccc1OCC(=O)O |  | 3.2 µM (active)
CC[C@H]1CC[C@H](NCc2cc3c(cc2OC)[C@H]2C[C@H]2C(=O)N3C)[C@H](c2ccccc2)N1 | inactive | 
CC(=O)c1ccc2c(c1)[C@H](NC(=O)c1ccc(F)cc1)[C@@H](O)C(C)(C)O2 | inactive | 
CCCCC(CC)COC(=O)c1ccc(C(=O)OCC(CC)CCCC)cc1 (stereo not given) | inactive | 
Cc1[nH]cnc1C[C@H]1CCc2c(C)c3ccccc3n2C1=O | inactive | 
COCCOCCOCCOC | inactive | 
CCOC(=O)c1ccc(C2CCC(NC[C@H](O)COc3ccc(O)c(NS(C)(=O)=O)c3)CC2)cc1 (stereo not given in full) | inactive | 
CC1(C)C(=O)N(Br)C(=O)N1Br | inactive | 
O=c1n(CC2CO2)c(=O)n(CC2CO2)c(=O)n1CC1CO1 (stereo not given) | inactive | 
CC(C)CCCCCCCOC(=O)CCCCC(=O)OCCCCCCCC(C)C | inactive | 
CN(C)c1ccc(Cc2ccc(N(C)C)cc2)cc1 |  | 28.8 µM (active)
CCN(C(=O)c1cc(C)cc(OC[C@H](C)Nc2ccncc2)c1)C(C)C | inactive | 
CC(C)=CCC/C(C)=C/CO | inactive | 
NC(=O)NO | inactive | 
COc1cccc(-c2ccc(/C=C\CN3CCCCCC3)cc2Cl)c1 |  | 27.9 µM (active)
CC(C)CCO | inactive | 
Cc1ccc(O)cc1 | inactive | 
